Counter-ions that a name gives are not always drawn.
system: Klebsiella aerogenes DSM 30053; test: growth (OD595) fold change vs plate DMSO controls (fold change (ratio)); higher = more growth; conditions: incubation time: 27 h, anaerobic, 37 °C
How it was run: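 Anaerobic mGAM cultures in 96-well plates were grown for 27 h at 37 °C, and absorbance was then read at 595 nm. After blank and compound background correction with 20 µM compound solutions in water, a calibration factor of 5 gave OD. Growth is the fold change relative to the median of each plate's DMSO controls. Values are means of 2 biological replicates, with fold changes above 1.5 set to NA.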

| Structure (SMILES) | growth |
| --- | --- |
| CNC(=C[N+](=O)[O-])NCCSCc1ccc(CN(C)C)o1 [Ranitidine hydrochloride] (20 µM) | 1.07 |
| C/C(O)=C(\C#N)C(=O)Nc1ccc(C(F)(F)F)cc1 [Teriflunomide] (20 µM) | 1.01 |
| Cc1ccsc1/C=C/C1=NCCCN1C [Morantel tartrate] (20 µM) | 1.08 |
| CCCCOCCOCCOCc1cc2c(cc1CCC)OCO2 (20 µM) | 1.03 |
| CC(C)C(=O)Nc1ccc([N+](=O)[O-])c(C(F)(F)F)c1 [Flutamide] (20 µM) | 0.938 |
| N=c1nc(N2CCCCC2)cc(N)n1O [Minoxidil] (20 µM) | 1.03 |
| C[C@]12CCC3=C4CCC(=O)C=C4CC[C@H]3[C@@H]1CC[C@@]2(O)CC#N [Dienogest] (20 µM) | 0.616 |
| CN(Cc1cnc2nc(N)nc(N)c2n1)c1ccc(C(=O)N[C@@H](CCC(=O)O)C(=O)O)cc1 [Amethopterin] (20 µM) | 1.09 |
| NC(=O)C1CO1 (stereo not drawn) [Glycidamide] (20 µM) | 0.998 |
| O=C1[C@H]2CCCC[C@H]2C(=O)N1CCCCN1CCN(c2nsc3ccccc23)CC1 [Perospirone hydrochloride] (20 µM) | 1.01 |
| C=C1[C@H](CO)[C@@H](O)C[C@@H]1n1cnc2c(=O)[nH]c(N)nc21 [Entecavir] (20 µM) | 1.04 |
| O=c1n(CCCN2CCN(c3cccc(Cl)c3)CC2)nc2ccccn12 [Trazodone hydrochloride] (20 µM) | 0.987 |
| CC(=O)Nc1nnc(S(N)(=O)=O)s1 [Acetazolamide] (20 µM) | 1.04 |

Source: the supplement of paper PMC12494721
